The nature of assay [1]: Quantitative High-Throughput drug screen in 47 multiple myeloma cell lines against the NCATS MIPE library collection: MM1S_ATCC cell viability assay (AID 1918980). Further: nearly all actives have a fitted effect of over 45% in size. A digest of the protocol: (§1)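 ATP-based CellTiter-Glo luminescence after 48 h drug exposure (37 °C, 5% CO2) of 500 myeloma cells per well. DMSO-only wells set 100% viability, media-only wells 0%; MIPE 4.0 library added by pin tool.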

Assay [2] can be described thus: Quantitative High-Throughput drug screen in 47 multiple myeloma cell lines against the NCATS MIPE library collection: MM1R_ATCC cell viability assay (AID 1918981). Further: nearly all actives have a fitted effect of over 35% in size. A digest of the protocol:
as §1

A short description of assay [3]: Quantitative High-Throughput drug screen in 47 multiple myeloma cell lines against the NCATS MIPE library collection: LP1_DSMZ cell viability assay (AID 1918982). Further: nearly all actives have a fitted effect of over 35% in size. A digest of the protocol: as §1
Assay [4] can be described thus: Quantitative High-Throughput drug screen in 47 multiple myeloma cell lines against the NCATS MIPE library collection: KMS28PE_JCRB cell viability assay (AID 1918983). Further: nearly all actives have a fitted effect of over 35% in size. The method in brief: as §1
The nature of assay [5]: Quantitative High-Throughput drug screen in 47 multiple myeloma cell lines against the NCATS MIPE library collection: L363_DSMZ cell viability assay (AID 1918984). Further: nearly all actives have a fitted effect of over 40% in size. The method in brief:
as §1

Assay [6] can be described thus: Quantitative High-Throughput drug screen in 47 multiple myeloma cell lines against the NCATS MIPE library collection: KMS34_JCRB cell viability assay (AID 1918985). Further: nearly all actives have a fitted effect of over 40% in size. A digest of the protocol: as §1
A short description of assay [7]: Quantitative High-Throughput drug screen in 47 multiple myeloma cell lines against the NCATS MIPE library collection: OCIMY7_PLB cell viability assay (AID 1918987). Further: nearly all actives have a fitted effect of over 65% in size. Particulars: OCI-MY7 myeloma viability, CellTiter-Glo ATP, 48 h; viability (% of DMSO): at 45.8 µM (top of the series). The method in brief: as §1
The nature of assay [8]: Quantitative High-Throughput drug screen in 47 multiple myeloma cell lines against the NCATS MIPE library collection: OCIMY5_PLB cell viability assay (AID 1918988). Further: nearly all actives have a fitted effect of over 65% in size. A digest of the protocol: as §1
Assay [9] in a line: Quantitative High-Throughput drug screen in 47 multiple myeloma cell lines against the NCATS MIPE library collection: OPM1_PLB cell viability assay (AID 1918989). Further: nearly all actives have a fitted effect of over 40% in size. A digest of the protocol:
as §1

Assay [10] in a line: Quantitative High-Throughput drug screen in 47 multiple myeloma cell lines against the NCATS MIPE library collection: SKMM1_PLB cell viability assay (AID 1919863). Further: nearly all actives have a fitted effect of over 35% in size. Particulars: SKMM1 myeloma viability, CellTiter-Glo ATP, 48 h; viability: hits give low values. The method in brief: as §1
Background: ATP-based viability assays read luminescence as a measure of living cells.

Results filed as inconclusive are left out. Values without a mark were called inactive. Calls of active or inactive are those of the source. The call rests on the fitted dose curve; in most records, active means well fitted cell-killing curve with a large enough effect; inconclusive means small, poorly fitted or top-dose-only effect, or effect the other way; inactive means no such curve, though single readings can be large or run the other way. Starred links: 1 amine or outer side, 2 acyl side, 3 side chain; linkers in the order of their positions; H or OH if unused. Positions of bridges follow the written chain, without caps; N, C: chain ends. Non-standard residues stand in square brackets, D forms with d. Residues, ends and D or L forms follow the SMILES beside them. Chains are numbered I, II in the order given. *: point of attachment. Actinocin(9to1) = Cc1c2oc3c(C)ccc(C(=O)[*:1])c3nc-2c(C(=O)[*:2])c(N)c1=O; NMeV = CN[CH](C(=O)O)C(C)C; Cbz = O=C(OCc1ccccc1)*; Sar = CNCC(=O)O
Potency means the concentration at half of the fitted maximal effect.

Regarding `C[C@H](NCc1ccc2c(c1)nc(NC(=O)c1ccc(-c3cn[nH]c3)s1)n2CCc1ccccc1)C(C)(C)C`, the Potency in assay [1] was 1660 nM (active); in assay [2], 1660 nM (active); in assay [3], 1050 nM (active); in [4], 2350 nM (active); in assay [5] it was 469 nM (active); in [6], 1050 nM (active). Besides, the Potency in assay [7] was 418 nM (active); in [8] it was 833 nM (active); in [9] it was 1180 nM (active); in [10], 2960 nM (active).

A word on the viability: it is a read-out of living cells in per cent, often relative to untreated cells. On to `Cc1c2oc3c(C)ccc(C(=O)NC4C(=O)NC(C(C)C)C(=O)N5CCCC5C(=O)N(C)CC(=O)N(C)C(C(C)C)C(=O)OC4C)c3nc-2c(C(=O)NC2C(=O)NC(C(C)C)C(=O)N3CCCC3C(=O)N(C)CC(=O)N(C)C(C(C)C)C(=O)OC2C)c(N)c1=O` (centres undefined) (I: TVP[Sar][NMeV] / II: TVP[Sar][NMeV]; ester I:1-I:C, II:1-II:C; linker I:N-II:N via Actinocin(9to1); configuration not given here), for which the Potency entry in assay [1], in [2], in [3], in assay [4], in assay [5] and in assay [6] was “inactive” each time. Further, the Potency entry in assay [8] and in assay [9] was “inactive” in each case. Besides, the viability in assay [10] is -11%.

For `CC(C=CC(=O)NO)=C[C@@H](C)C(=O)c1ccc(N(C)C)cc1`, the Potency in assay [1] was 187 nM (active); in assay [2], 132 nM (active); in assay [3], 372 nM (active); in assay [4] it was 296 nM (active); in [5], 132 nM (active); in assay [6], 83.3 nM (active). Moreover, the values for the Potency in [7], in assay [9] and in assay [10] were 148 nM (active), 332 nM (active) and 166 nM (active), respectively.

As for `CN(C)c1ccc2cc(C(=O)N[C@@H](CCCN=C(N)CCl)C(=O)NCc3ccccc3)ccc2c1`, the Potency is 1180 nM (active) in assay [1]; 4690 nM (active) in assay [2]; 14800 nM (active) in assay [3]; 11800 nM (active) in assay [4]; 6620 nM (active) in assay [5]; 8330 nM (active) in assay [6]. Besides, the Potency is 4180 nM (active) in assay [8], 7430 nM (active) in [9] and 18700 nM (active) in [10].

In the case of `Cc1cnc(Nc2ccc(N3CCN(C)CC3)cc2)nc1Nc1cccc(S(=O)(=O)NC(C)(C)C)c1`, the Potency was 3320 nM (active) in assay [1]; 5260 nM (active) in assay [2]; 5260 nM (active) in assay [3]; 7430 nM (active) in [4]; 3720 nM (active) in [5]; 2350 nM (active) in [6]. In addition, the Potency in assay [7] is 935 nM (active); in assay [10], 3320 nM (active).

`COc1ccc([C@@H]2CNC(=O)C2)cc1OC1CCCC1`: the Potency in assay [1] is 743 nM (active). In addition, the Potency result in [2] and in assay [3] was “inactive” throughout.

As to `CC(=O)O[C@@]12CO[C@H]1C[C@H](O)[C@@]1(C)C(=O)[C@H](O)C3=C(C)[C@@H](OC(=O)C(O)[C@@H](NC(=O)OC(C)(C)C)c4ccccc4)C[C@@](O)([C@@H](OC(=O)c4ccccc4)[C@@H]21)C3(C)C` (some centres undefined), the Potency entry in assay [1], in [2], in [3], in assay [4], in [5] and in assay [6] was “inactive” in each case. Besides, the Potency result in assay [7], in [8] and in assay [9] was “inactive” in each case. Further, in assay [10], the viability was 60%.

For the molecule `CC(C)N1[N]C(=C2C=c3cc(O)ccc3=N2)c2c(N)ncnc21`, the Potency in assay [1] is 469 nM (active); in assay [2], 418 nM (active); in assay [3], 2.6 nM (active); in assay [4] it was 209 nM (active); in [5], 59 nM (active); in assay [6], 296 nM (active). Further, the Potency in assay [7] was 743 nM (active); in [9], 296 nM (active); in [10], 118 nM (active).

As to `CC(C)C[C@@H](C=O)NC(=O)[C@H](CC(C)C)NC(=O)[C@H](CC(C)C)NC(=O)OCc1ccccc1` (Cbz-Leu-Leu-Leu-aldehyde), the Potency was 166 nM (active) in assay [1]; 332 nM (active) in [2]; 662 nM (active) in assay [3]; 209 nM (active) in [4]; 118 nM (active) in assay [5]; 235 nM (active) in [6]. Further, the Potency was 296 nM (active) in assay [7], 372 nM (active) in assay [8], 296 nM (active) in assay [9] and 1180 nM (active) in assay [10].

Consider `CO[C@@H]1[C@@H](O)[C@H](O)[C@@H](n2c3c(Cl)cccc3c3c4c(c5c6cccc(Cl)c6[nH]c5c32)C(=O)NC4=O)O[C@@H]1CO`, for which the Potency in assay [1] was 372 nM (active); in assay [2], 526 nM (active); in [3], 6620 nM (active); in assay [4], 1320 nM (active); in [5], 1050 nM (active); in [6] it was 1320 nM (active). Further, the Potency was 148 nM (active) in assay [7], 2090 nM (active) in [8], 2090 nM (active) in assay [9] and 2350 nM (active) in [10].

As for `CCS(=O)(=O)Nc1ccc2[nH]c(O)c(C(=Nc3ccc(CN4CCCCC4)cc3)c3ccccc3)c2c1`, the Potency was 469 nM (active) in assay [1]; 526 nM (active) in assay [2]; 7430 nM (active) in assay [3]; 1050 nM (active) in [4]; 52.6 nM (active) in [5]; 935 nM (active) in [6]. Moreover, the Potency in assay [7] is 66.2 nM (active); in assay [8], 2090 nM (active); in assay [9], 332 nM (active); in [10], 5900 nM (active).

Consider `Oc1cc2c(cc1O)C1c3ccc(O)c(O)c3OCC1(O)C2` (centres undefined), for which the Potency in [1] was 9350 nM (active). For the same molecule, the Potency result in assay [2], in assay [3], in [4], in [6], in assay [8] and in assay [9] was “inactive” each time. Moreover, in assay [10], the viability is 120%.

As to `CC(C)c1cnn2c(NCc3ccccc3)cc(NCCCCCCN)nc12`, the Potency was 3320 nM (active) in [1]; 20900 nM (active) in assay [2]; 18700 nM (active) in assay [3]; 14800 nM (active) in assay [4]; 14800 nM (active) in [5]; 11800 nM (active) in assay [7]. Moreover, the Potency in assay [8] is 6620 nM (active); in assay [9] it was 18700 nM (active).

For `CCOc1cc2c(c(F)c1OCC)C(=N)N(CC(=O)c1cc(N3CCOCC3)c(OC)c(C(C)(C)C)c1)C2`, the Potency in assay [1] is 14800 nM (active); in assay [2], 20900 nM (active); in [3], 16600 nM (active); in assay [4], 20900 nM (active); in assay [6], 23500 nM (active); in [8], 16600 nM (active). Further, the figures for the Potency in assay [9] and in [10] were 14800 nM (active) and 20900 nM (active), respectively.

Regarding `CC(C)(N)c1ccc(-c2nc3ccccc3nc2-c2ccccc2)cc1`, the Potency in assay [1] is 18700 nM (active); in [2], 26400 nM (active); in assay [3] it was 18700 nM (active); in assay [4], 18700 nM (active); in assay [5], 3320 nM (active); in assay [7], 7430 nM (active). The Potency is 23500 nM (active) in [8] and 5900 nM (active) in assay [9].
